Hit rate of the full screen: of about 340,000 compounds, about 1,000 (0.29%) were called active. A selection follows. Entries with a potency or affinity are not part of this list. A number with no mark means an inactive call. No stated cut-off is given here; in the data, inconclusive means inhibition above about 27% without an active follow-up result; inactive means below that.
Test: NS1A inhibition, H1N1 influenza, cell based functional assay (AID 504329)
Conditions: percent inhibition, at 12.5 µM, hits give high values

Structure (SMILES)	inhibition
O=C(c1cccc(S(=O)(=O)N2CCOCC2)c1)N(Cc1ccco1)Cc1cccs1	4.9%
Oc1ccccc1C=Nc1ccccc1-c1nc2ccccc2[nH]1	41.1%
Oc1ccccc1C=Nc1cccc2ccccc12	-4.35%
Cc1ccc(Nc2cc(C)nc3c(C)cccc23)cc1	-2.9%
O=S(=O)(NCc1cc(-c2ccccc2Cl)no1)c1ccc(Cl)cc1	0.63%
COc1ccc(CNc2nc3nc(C)cc(C)n3n2)cc1	1.24%
CSc1ncccc1C(=O)Nc1cccc(S(=O)(=O)N2CCCC2)c1	-2.85%
O=C(COC(=O)c1ccccc1O)NNC(=O)c1ccc(Br)cc1	7.27%
O=C(C1CCN(Cc2nc(Cc3cccc(F)c3)no2)CC1)N1CCOCC1	7.26%
Cc1nnc2sc(SCc3cccc(Cl)c3)nn2c1=O	2.99%
Cc1nnc2sc(SCC(=O)Nc3ccc(Br)cc3)nn2c1=O	24.3%
Cc1ccc(NC(=O)CSc2nn3c(=O)c(C)nnc3s2)cc1Cl	12.2%
Cc1nnc2sc(SCc3ccc(Cl)cc3)nn2c1=O	-5.29%
Cc1cccc(CSc2nn3c(=O)c(C)nnc3s2)c1	-3.29%
Cc1nnc2sc(SCC(=O)Nc3nccs3)nn2c1=O	-3.22%
C=CC(C)(C)c1c(O)c(CC=C(C)C)c(O)c2c(=O)c3ccc(O)c(O)c3oc12	4.4%
O=C(Cc1cccc(C(F)(F)F)c1)OCC(=O)N1CCN(S(=O)(=O)c2ccc(Cl)cc2)CC1	-3.3%
CCOc1ccc(NC(=O)C2CCCN2C(=O)NC2CCCCC2)cc1 (stereo not given)	3.03%
Cc1ccc2cc(CCNC(=O)C3CCCC3)c(=O)[nH]c2c1	9.32%
CCC(C)(C)NC(=O)C(c1ccc(OC)cc1)N(C(=O)CCC(=O)Nc1cc(C)on1)c1ccc2c(c1)OCCO2 (stereo not given)	-4.61%
CNC(=O)c1[nH]cnc1C(=O)Nc1cccc(C)c1	-8.44%
COc1ccc(OCC(=O)Nc2ccc3c(c2)nc(CCn2ccccc2=O)n3C)cc1	5.24%
CC(C)(C)c1ccc(C(=O)N2CCNCC2)cc1	-7.49%
Oc1cc(-c2ccc(N3CCCCC3)nc2)cc2cccnc12	-0.13%

Structure (SMILES)	inhibition
CN1CCN(C(=O)c2ccc3nc(-c4ccccc4)c(-c4ccccc4)nc3c2)CC1	-4.76%
Cc1cc(N2CCN(C)CC2)nc(-c2ccccc2O)n1	8.33%
O=C(c1ccc(-c2ccccc2)cc1)N1CCN(c2ncccn2)CC1	20.6%
CN1CCN(C(=O)c2ccc3ccccc3c2)CC1	-18.4%
Cc1[nH]c2ccccc2c1C(=O)C(=O)N1CC(C)OC(C)C1 (stereo not given)	-0.55%
COc1ccc(NC(=O)CN(C)C(=O)C2CSC3(C)CCC(=O)N23)cc1 (stereo not given)	-5.66%
O=C(CCNC(=O)N1CC(=O)Nc2ccccc21)Nc1ccc(Cl)cc1	-4.42%
Cc1cc(C(=O)NN)c2cc(Br)ccc2n1	-10.8%
O=C(c1ccc(F)cc1F)N1CCC(N2CCC(C(=O)N3CCOCC3)CC2)CC1	4.56%
CCOC(=O)C(=O)Nc1ccccc1C(=O)NCc1ccccc1	-18.5%
CC(C)Cn1cnc2c(c1=N)C(c1ccccc1)C1=C(CC(C)(C)CC1=O)O2 (stereo not given)	0.81%
O=C(c1ccco1)[C@@H]1[C@@H]2C(=O)N(c3ccc(F)cc3)C(=O)[C@@H]2[C@H]2C=Cc3ccccc3N21	0.66%
COc1ccc(C2C(C(=O)c3ccccc3)N3c4ccccc4C=CC3C2[N+](=O)[O-])cc1 (stereo not given)	-12.1%
Cc1cc(C)cc(N2C(=O)CCN(Cc3ccccc3)C2=O)c1	0.48%
Cc1c(N=C/C=C2\N(C)c3ccccc3C2(C)C)c(=O)n(-c2ccccc2)n1C	1.39%
CC1=NN(c2ccccc2)C(=O)/C1=C/c1ccc(Cl)cc1	4.56%
CC1=NN(c2ccccc2)C(=O)/C1=C/C=C/C=C/N(C)C	22.1%
CC1=NN(c2ccccc2)C(=O)/C1=C/c1cccs1	24.1%
CC1=NN(c2ccccc2)C(=O)/C1=C\C=C1\N(C)c2ccccc2C1(C)C	25.6%
CC1=NN(c2ccccc2)C(=O)/C1=C/c1cccc(C)c1	-0.71%
CC1=NN(c2ccccc2)C(=O)/C1=C/N(C)C	12.1%
CC1=NN(c2ccccc2)C(=O)/C1=C/C=C/c1ccccc1	9.01%
CC(=O)Nc1cc(C)c2nc(NC(C)=O)sc2c1	8.68%
Cc1cc(C)c2nc(N3CCCC(C(=O)NC4CCCC4)C3)sc2c1 (stereo not given)	1.03%

Structure (SMILES)	inhibition
CN(CC(=O)Nc1c(Cl)cccc1Cl)C(=O)CCC1CCCC1	-7.47%
CCOc1ccc(OCCC(=O)OCC(=O)NCc2ccccc2)cc1	4.79%
Cc1nc2ccccc2c2oc(C(=O)N3CCc4ccccc4C3)cc12	14.6%
COc1ccccc1C(=O)NC(=O)COC(=O)c1ccc(Cl)cc1[N+](=O)[O-]	11.3%
O=C(N/N=C\C=C\c1ccc2c(c1)OCO2)C1COc2ccccc2O1 (stereo not given)	-2.03%
O=C1NC(=O)N(c2ccccc2)C(=O)/C1=C/C=C/c1ccco1	-5.11%
O=C1CC(N2C(=O)/C(=C/C=C/c3ccccc3)SC2=S)C(=O)N1c1ccccc1 (stereo not given)	7.39%
CCOC(=O)CC1=NN(c2ccccc2)C(=O)/C1=C\c1ccc(OC)cc1OC	17.9%
CN1/C(=C\C=C2C(=O)NC(=O)NC2=O)C(C)(C)c2ccccc21	-3.94%
CN1/C(=C\C=C2C(=O)NC(=S)NC2=O)C(C)(C)c2ccccc21	6.82%
O=C(O)c1ccc(N2C(=O)/C(=C/C=C/c3ccccc3)SC2=S)cc1	-0.2%
Cc1ccc(N2C(=O)NC(=O)/C(=C\C=C\c3ccco3)C2=O)cc1	-8.27%
COC(=O)CC1=NN(c2ccccc2)C(=O)/C1=C\c1ccc(OC)cc1	3.36%
Cc1ccc(S(=O)(=O)CCC(=O)OC2CC(C)OC2=O)cc1 (stereo not given)	-7.36%
C=CCOc1ccc(Br)cc1/C=C1\NC(=S)N(C(C)=O)C1=O	5.35%
O=C(O)CP(=O)(c1ccccc1)c1ccccc1	-20.8%
O=C(NC1CC1)C1CSC(c2cccnc2)=N1 (stereo not given)	-5.68%
COC(=O)CNC(=O)CNC(=O)c1nn(-c2ccc(OC)c(Cl)c2)c(=O)c2ccccc12	-9.13%
Cc1ccc(S(=O)(=O)c2nc(NCCN(C)C)sc2Cl)cc1	3.06%
CCOC(=O)C1=C(C(=O)OCC)N(Cc2ccccc2)CCC1=O	-3.47%
Cc1ccc(/C=N/NC(=O)C(C)NC(=O)c2ccccc2)cc1 (stereo not given)	-0.33%
CCC(C)NC(=O)CSc1nc2ccccc2c(=O)n1-c1c(C)n(C)n(-c2ccccc2)c1=O (stereo not given)	-0.57%
Fc1ccccc1CSc1nnc(-c2cnccn2)n1Cc1ccco1	-1.61%
CCCNC(=O)c1cc(-c2ccccc2)c(N2CCCCC2)s1	-16.7%

Structure (SMILES)	inhibition
O=C(NCCc1ccccc1)c1cc(-c2ccccc2)c(N2CCOCC2)s1	1.49%
CC(=O)n1cc(/C=N/NC(N)=S)c2ccccc21	-5.48%
NC(=S)N/N=C\c1c2ccccc2cc2ccccc12	8.41%
Cn1cc(/C=N/NC(N)=S)c2ccccc21	-12.5%
NC(=S)N/N=C/c1c(O)ccc2ccccc12	-3.38%
CNc1cccnc1C=NNC(N)=S	17.7%
Cc1[nH]c2ccccc2c1/C=N/NC(N)=S	5.2%
O=C(Nc1ccccc1)c1ccc(S(=O)(=O)NCc2cccnc2)cc1	10.4%
CCn1c(SCC(=O)Nc2nc(-c3ccccc3)cs2)nc2c1c(=O)n(C)c(=O)n2C	4.76%
Cc1ccccc1-c1n[nH]c(=S)n1/N=C/C=C/c1ccco1	-17.6%
CNC(=O)Cn1nc(-c2ccc(C)c(S(=O)(=O)N(C)C)c2)c2ccccc2c1=O	-13.6%
O=C1C(Nc2ccccc2)=C(N2CCCCC2)C(=O)c2ccccc21	15.3%
COc1ccccc1NC1=C(N2CCCCC2)C(=O)c2ccccc2C1=O	-0.23%
CC(=O)N(C1=C(N2CCOCC2)C(=O)c2ccccc2C1=O)c1ccc(C(=O)O)cc1	0.48%
CC(=O)N(C)C1=C(N2CCOCC2)C(=O)c2ccccc2C1=O	1.43%
O=C(Nc1ccc(OC(F)F)cc1)c1cc(S(=O)(=O)N2CCOCC2)ccc1F	-7.89%
COCc1c(C(=O)OCC(=O)N(C)C2CCS(=O)(=O)C2)oc2ccccc12 (stereo not given)	-9.04%
Cc1ccccc1NC(NC(=O)c1cccnc1)C(Cl)(Cl)Cl (stereo not given)	-5.69%
Cc1ccc(S(=O)(=O)Nc2ccc(N=Nc3ccc(O)cc3)cc2)cc1	4.71%
Cc1ccc(S(=O)(=O)/N=C2\C=C(NS(=O)(=O)c3ccccc3)C(=O)c3ccccc32)cc1	8.43%
COCCC(=O)N1CCC(Oc2ccc(C(=O)NC3CCOC(C)(C)C3)cc2)CC1 (stereo not given)	5.89%
O=C1C(=O)c2ccc(-c3ccccc3)cc2-c2ccccc21	-3.6%
O=C1C(=O)c2ccccc2-c2ccccc21	5.48%

Reference: PubChem BioAssay AID504329 (Southern Research Specialized Biocontainment Screening …, 2011)
